Data as given in PubChem BioAssay (NCI).
This is part of a sample that, as a whole, favours compounds with a hit. Of some 83,000 tested, about 20% had one in any assay.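 Activity criterion: percent growth below 10, measured after cells in 96-well plates were exposed to a single compound concentration for 48 hours.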 Values without a mark were called inactive. The source made the active and inactive calls.

Assays:
Test in all cases: NCI-60 one-dose screen, 48 h (100 = growth as untreated, 0 = no growth, -100 = all killed)
Settings in all cases: 10 µM unless noted
[1] = tested on: SK-MEL-2 melanoma
[2] = tested on: EKVX NSCLC
[3] = tested on: SN12C renal
[4] = tested on: UO-31 renal
[5] = tested on: TK-10 renal
[6] = tested on: ACHN renal
[7] = tested on: CAKI-1 renal
[8] = tested on: A498 renal
[9] = tested on: CCRF-CEM leukemia
[10] = tested on: MOLT-4 leukemia
[11] = tested on: SR leukemia
[12] = tested on: RPMI-8226 leukemia
[13] = tested on: OVCAR-8 ovarian
[14] = tested on: OVCAR-5 ovarian
[15] = tested on: OVCAR-4 ovarian
[16] = tested on: IGROV1 ovarian
[17] = tested on: OVCAR-3 ovarian
[18] = tested on: HS 578T breast
[19] = tested on: NCI/ADR-RES ovarian
[20] = tested on: SK-OV-3 ovarian

Row | SMILES | growth [1] | growth [2] | growth [3] [%] | growth [4] | growth [5] | growth [6] | growth [7] | growth [8] | growth [9] | growth [10] | growth [11] | growth [12] | growth [13] | growth [14] [%] | growth [15] [%] | growth [16] | growth [17] | growth [18] [%] | growth [19] [%] | growth [20]
1 | COc1ccc(C2NC(=O)Nc3ccccc32)c(OC)c1 (stereo unspecified) | 102% | 97% | 95.3 | 78.3% | 95.5% | 99.4% | 93% | 105% | 101% | 95.5% | 91.7% | 108% | 101% | 112 | 105 | 98.2% | 112% | 94.8 | 99 | –
2 | COc1ccc(/C=C/C(=O)c2ccc([N+](=O)[O-])cc2)cc1 | 98.9% | 128% | 102 | 89.9% | 101% | 108% | 123% | 107% | 85.3% | 86.3% | 85.4% | 78.9% | 105% | 111 | – | 105% | 113% | 106 | 106 | 103%
3 | COC(=O)[C@]12CC[C@@H](C(/C=C/c3cccnc3)=N/O)[C@@H]1[C@H]1CC[C@@H]3[C@@]4(C)CC(=C/c5cccnc5)/C(=N/O)C(C)(C)[C@@H]4CC[C@@]3(C)[C@]1(C)CC2 | 46% | 26% | 44.5 | 19.5% | 67.9% | 42.9% | 23.7% | 92.5% | 16.6% | 2.12% (active) | 11.4% | 1.81% (active) | 39% | – | 40.8 | 16.9% | 37.4% | 78.6 | 33.6 | 64.7%
4 | COc1ccc(/C=C(\C#N)c2cc3ccccc3n2C(C)=O)cc1 | 83.3% | 78% | 91 | 88.1% | 126% | 102% | 69.1% | 78.3% | 75.6% | 70% | 47.3% | 83.2% | 103% | 104 | 96.5 | 89.8% | 92.8% | 87.4 | 55.6 | –
5 | Clc1ccc2[nH]cc(-c3nc(-c4c[nH]c5ncccc45)cs3)c2c1 | 48.1% | 42.7% | 56.7 | 22.2% | 46.1% | 25.9% | 17.1% | 60.2% | 31.2% | 16.1% | 9.06% (active) | 37.6% | 46.2% | 80.6 | – | 32.8% | 55.9% | 75.7 | 38.7 | 59.6%
6 | O=Cc1nc2ccccc2[nH]1 | 101% | 94.5% | 101 | 75.9% | 97% | 106% | 93.2% | 105% | 99.8% | 95.4% | 83% | 96.9% | 100% | 104 | 110 | 107% | 111% | 95.4 | 106 | –
7 | O=C(NC1=CC(=O)c2ccccc2C1=O)c1ccccc1 | 0.417% (active) | 9.48% (active) | 29.2 | -47.5% (active) | 53.3% | 2.6% (active) | 29.6% | 53.3% | 8.93% (active) | -16.9% (active) | -0.906% (active) | 4.25% (active) | 22.4% | 42.2 | – | -30.1% (active) | -82.5% (active) | 25.3 | 16.6 | 32%
8 | COC(=O)[C@]12CC[C@@H](C)[C@H](C)[C@@H]1C1=CC[C@@H]3[C@@]4(C)C[C@@H](O)OC[C@](C)(C=O)C4C(=O)C[C@@]3(C)[C@]1(C)CC2 (stereo partly specified) | -22.4% (active) | 21% | 11.4 | 7.68% (active) | 9.25% (active) | 7.86% (active) | 7.25% (active) | -0.985% (active) | -7.54% (active) | -9.93% (active) | -14.3% (active) | -19.3% (active) | -4.45% (active) | – | 18.5 | 14.7% | -12% (active) | 16.8 | 10.9 | -0.332% (active)
9 | COc1ccc(NC(=O)c2ccoc2COc2ccccc2)cc1 | 97.9% | 94.7% | 94 | 81.1% | 109% | 98.3% | 86.2% | 99.7% | 87.7% | 95.6% | 88.4% | 91.8% | 100% | – | 101 | 91.2% | 109% | 99.7 | 93 | 106%
10 | CC1(C)NC2=C(C(Nc3cccnc3)N1)C(c1ccc([N+](=O)[O-])cc1)C(C(=O)c1ccc(N=[N+]=[N-])cc1)O2 (stereo unspecified) | 107% | 99.8% | 101 | 88.3% | 97.1% | 102% | 102% | 108% | 98.8% | 102% | 102% | 115% | – | 97.6 | 117 | 104% | 110% | 102 | 109 | 108%
11 | Cc1oc(-c2ccccc2Cl)cc1C(=O)Nc1ccc(S(N)(=O)=O)cc1 | 104% | 91.9% | 98.2 | 88.7% | 126% | 106% | 93.9% | 105% | 96.2% | 96.3% | 101% | – | 98.1% | 102 | 96.8 | 113% | 117% | 101 | 102 | 98.5%
12 | CC(=O)OC(C)COc1ccc(-c2ccccc2)cc1 (stereo unspecified) | 95% | 101% | 104 | 106% | 80.7% | 101% | 94.7% | 92.7% | 99.6% | 100% | 97.1% | – | 95.9% | 96.8 | 106 | 112% | 107% | 103 | 118 | –
13 | CC(c1ccccc1)N1C(=O)C(C2SC(=S)N(C(C)c3ccccc3)C2=O)SC1=S (stereo unspecified) | 101% | 94.4% | 85.5 | 66.5% | 106% | 74.4% | 66.6% | 106% | 54.1% | 78.8% | 41.4% | – | 96.6% | 98.8 | 97.2 | 76.5% | 76.8% | 96 | 97.9 | 106%
14 | CCCCCCCC(=O)SCC/C=C/[C@@H]1CC(=O)NCc2cccc(n2)CN(Cc2ccc3ccccc3c2)CC(=O)N[C@@H](C(C)C)C(=O)O1 | 56.5% | 53.9% | 57.1 | 36.4% | 21.6% | 34.7% | 35.8% | 0.931% (active) | 15.6% | 2.35% (active) | 3.23% (active) | 32.6% | – | 26.2 | 66.3 | 53.2% | 47.3% | 34.9 | 30.8 | –
15 | C=C(C)[C@@H]1CC[C@]2(C=NCCCNCCCCNCCCN)CC[C@]3(C)[C@H](CC[C@@H]4[C@@]5(C)CCCNC(C)(C)[C@@H]5CC[C@]43C)[C@@H]12 | 132% | 102% | 91.1 | 92.1% | 120% | 105% | 80.6% | 95.6% | 94.4% | 93.4% | 21.7% | 107% | – | 112 | 102 | 112% | 106% | 104 | 91.8 | 95.8%
16 | COc1ccc(CCN2C(=O)C(C)(C)SC2=S)cc1OC | 107% | 94% | 96 | 88.9% | 96.3% | 104% | 88.1% | 99.3% | 92.3% | 101% | 103% | – | 102% | 104 | 96.6 | 94.4% | 107% | 107 | 100 | 108%
17 | C#CCC(C)(O)/C=C/C1=C(C)CCCC1(C)C (stereo unspecified) | 97.4% | 95.8% | 99.2 | 91.3% | 96.7% | 97.3% | 92.4% | 91.3% | 101% | 101% | 107% | – | 101% | 88.7 | 107 | 102% | 106% | 108 | 99.8 | 92.3%
